Assay results published in PubChem BioAssay (NCATS).
Unmarked numbers belong to inactive results. Records with an inconclusive call do not appear. Where a call stands in place of a potency, no number is given. Active and inactive are the calls of the source. Calls come from the whole dose curve; as a rule, active = well fitted curve in the direction sought with a large enough effect; inconclusive = small, poorly fitted or top-dose-only effect, or another doubt; inactive = no such curve, though single readings can be large; an effect the other way counts as inactive or inconclusive.

Key:
[1] = qHTS for Inhibitors of Plasmodium falciparum (DD2) proliferation (AID 504314);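 note: parasite DNA measured by SYBR Green fluorescence after red cell lysis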
Procedure, shortened: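 SYBR Green growth assay: 72 h compound exposure of infected red cells (2.5% hematocrit, 0.3% parasitemia), then lysis and overnight dye staining, fluorescence 485/535 nm. Values scaled between DMSO and 0.29 uM artemisinin controls.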

[2] = qHTS for Inhibitors of Plasmodium falciparum (7G8) proliferation (AID 504316); note: nearly all actives have a fitted effect of over 65% in size; note: potency is the fitted concentration of half-maximal effect
Procedure, shortened: (§1)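 Parasite growth measured as SYBR Green DNA fluorescence (ex 485, em 535 nm) after overnight lysis following 72 h culture at 37 °C, 0.3% parasitemia, 2.5% hematocrit. Values normalized against DMSO and 0.29 uM artemisinin controls, with plate-stack correction.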

[3] = qHTS for Inhibitors of Plasmodium falciparum (CP250) proliferation (AID 504320); note: potency is the fitted concentration of half-maximal effect
Procedure, shortened: as §1

[4] = qHTS for Inhibitors of Plasmodium falciparum (HB3) proliferation (AID 504318); note: nearly all actives have a fitted effect of over 60% in size; note: potency is the fitted concentration of half-maximal effect
Procedure, shortened: as §1

[5] = biological target: Cytochrome P450 2C9 (Homo sapiens) (UniProt P11712); test: qHTS Assay for Inhibitors and Substrates of Cytochrome P450 2C9 (AID 883); note: nearly all actives have a fitted effect of over 60% in size
Chain of Cytochrome P450 2C9 (Homo sapiens) (P11712 whole entry, looked up): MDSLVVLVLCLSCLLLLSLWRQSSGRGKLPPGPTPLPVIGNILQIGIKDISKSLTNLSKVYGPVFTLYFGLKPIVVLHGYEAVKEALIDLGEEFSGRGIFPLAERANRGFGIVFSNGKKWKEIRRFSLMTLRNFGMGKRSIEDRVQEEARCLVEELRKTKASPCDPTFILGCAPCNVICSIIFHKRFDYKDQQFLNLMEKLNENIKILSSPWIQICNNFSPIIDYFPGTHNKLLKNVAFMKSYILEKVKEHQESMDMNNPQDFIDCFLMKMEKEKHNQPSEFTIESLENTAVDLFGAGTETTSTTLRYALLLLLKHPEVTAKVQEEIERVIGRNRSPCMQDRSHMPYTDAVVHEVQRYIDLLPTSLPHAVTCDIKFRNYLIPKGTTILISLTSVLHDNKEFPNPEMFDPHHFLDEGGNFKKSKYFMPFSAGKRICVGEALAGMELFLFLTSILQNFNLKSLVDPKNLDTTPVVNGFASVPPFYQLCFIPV
Procedure, shortened: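 Human CYP2C9 (10nM) hydroxylated Luciferin-H (100uM, at its KM) to luciferin in 25mM KPO4. Compound was preincubated 10 min at 37C, then NADPH regeneration started a 60 min reaction at 37C. Luminescence was read after detection reagent, normalized to 57uM sulphaphenazole.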

[6] = biological target: Cytochrome P450 3A4 (Homo sapiens) (UniProt P08684); test: qHTS Assay for Activators of Cytochrome P450 3A4 (AID 885); note: nearly all actives have a fitted effect of over 65% in size
Chain of Cytochrome P450 3A4 (Homo sapiens) (P08684 whole entry, looked up): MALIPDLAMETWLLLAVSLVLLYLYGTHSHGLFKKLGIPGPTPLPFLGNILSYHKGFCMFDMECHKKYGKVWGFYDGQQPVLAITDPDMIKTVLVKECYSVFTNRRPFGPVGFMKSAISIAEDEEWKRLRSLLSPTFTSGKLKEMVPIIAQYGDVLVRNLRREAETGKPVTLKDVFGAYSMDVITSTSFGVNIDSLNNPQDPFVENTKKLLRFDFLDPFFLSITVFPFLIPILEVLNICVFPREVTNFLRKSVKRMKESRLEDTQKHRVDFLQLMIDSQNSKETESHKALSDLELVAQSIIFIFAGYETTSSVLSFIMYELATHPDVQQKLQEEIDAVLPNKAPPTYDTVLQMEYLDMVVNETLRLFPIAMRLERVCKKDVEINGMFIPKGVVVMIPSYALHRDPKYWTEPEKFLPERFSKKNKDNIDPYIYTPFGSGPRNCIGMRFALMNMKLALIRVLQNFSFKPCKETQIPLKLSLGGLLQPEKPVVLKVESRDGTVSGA
Procedure, shortened: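 Luminescent readout of luciferin formed from 25 uM Luciferin-PPXE (KM level) by 20 nM CYP3A4 in 200 mM KPO4, with 60 min NADPH-driven reaction at room temperature after 10 min compound exposure. Ketoconazole (57 uM) defined 100% inhibition.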

[7] = biological target: Cytochrome P450 2D6 (Homo sapiens) (UniProt P10635); test: qHTS Assay for Inhibitors and Substrates of Cytochrome P450 2D6 (AID 891);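 note: luciferin methyl ether substrate demethylated by CYP2D6 with NADPH regeneration; nearly all actives have a fitted effect of over 60% in size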
Chain of Cytochrome P450 2D6 (Homo sapiens) (P10635 whole entry, looked up): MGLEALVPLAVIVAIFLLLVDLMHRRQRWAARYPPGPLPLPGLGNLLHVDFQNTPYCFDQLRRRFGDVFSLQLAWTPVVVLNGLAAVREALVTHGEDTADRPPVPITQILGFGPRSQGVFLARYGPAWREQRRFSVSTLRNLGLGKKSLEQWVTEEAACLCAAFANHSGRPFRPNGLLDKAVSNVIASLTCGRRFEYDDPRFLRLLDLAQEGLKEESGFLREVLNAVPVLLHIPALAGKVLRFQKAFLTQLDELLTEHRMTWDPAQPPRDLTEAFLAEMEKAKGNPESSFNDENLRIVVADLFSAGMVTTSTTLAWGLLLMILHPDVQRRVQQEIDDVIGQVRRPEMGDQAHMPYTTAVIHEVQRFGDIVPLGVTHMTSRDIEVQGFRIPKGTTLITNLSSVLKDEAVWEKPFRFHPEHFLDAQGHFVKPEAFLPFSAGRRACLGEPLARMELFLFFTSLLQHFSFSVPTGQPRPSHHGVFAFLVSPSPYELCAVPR
Procedure, shortened: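 Luminescent read-out of luciferin formed by 5 nM human CYP2D6 demethylating 30 uM Luciferin-ME EGE (Km level) over 60 min at room temperature after NADPH regeneration addition. Data normalized to full inhibition by 1.43 uM quinidine.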

[8] = qHTS for Inhibitors of Plasmodium falciparum (GB4) proliferation (AID 504315); note: nearly all actives have a fitted effect of over 50% in size; note: potency is the fitted concentration of half-maximal effect
Procedure, shortened: as §1

Question: With `COC(=O)[C@@H](NC(=O)N1CCc2nc(COc3ccccc3)c3c(c2C1)CO[C@@H](C)C3)C(C)C` as the compound, how does the Potency [1] read?
Answer: Its Potency is “inactive”.

Question: What about the Potency [2] of the same compound?
Answer: The Potency was 1690 nM (active).

Question: And the Potency [3]?
Answer: The Potency was “inactive”.

Question: Which results are given for `COC(=O)C1=C(C)N(Cc2ccco2)C(=O)N[C@@H]1c1ccc(Br)cc1`?
Answer: Potency [1]: inactive; Potency [2]: inactive; Potency [4]: inactive; Potency [3]: inactive

Question: What does the source list for `COC(=O)N1C(/C=C/c2ccc3c(c2)OCO3)=Cc2ccccc2C1CC(C)=O` (stereo not drawn)?
Answer: Potency [1]: inactive; Potency [2]: 2690 nM (active)

Question: Which Potency [1] does the source give for `CCOC(=O)NN=C1C[C@@H](O)[C@@H](O)[C@@H]2[C@H]3C(=O)N(CC)C(=O)[C@@H]3CC[C@@H]12` here?
Answer: Its Potency is “inactive”.

Question: And the Potency [2]?
Answer: The Potency was “inactive”.

Question: And the Potency [4]?
Answer: Its Potency is “inactive”.

Question: Which results are given for `COC(=O)C1=C(C(=O)OC)[C@@H]2N(C)c3ccc(OC)cc3[C@@]23C[C@@H](C(=O)OC)N(S(=O)(=O)c2ccc([N+](=O)[O-])cc2)C3=N1`?
Answer: Potency [1]: inactive; Potency [2]: 1510 nM (active); Potency [3]: inactive

Question: With `CCCCc1nc2c(c3c1C[C@H](C)OC3)CN(C(=O)Nc1cccc(C#N)c1)CC2` as the compound, how does the Potency [1] read?
Answer: Its Potency is “inactive”.

Question: What about the Potency [2] of the same compound?
Answer: Its Potency is “inactive”.

Question: What about the Potency [4] of the same compound?
Answer: Its Potency is “inactive”.

Question: For `COC(=O)N1C(C)=Cc2ccccc2C1C/C(C)=C/C(C)=O` (stereo not drawn), which Potency [1] is on record?
Answer: The Potency was “inactive”.

Question: What about the Potency [2] of the same compound?
Answer: The Potency was “inactive”.

Question: What about the Potency [4] of the same compound?
Answer: The Potency was “inactive”.

Question: And the Potency [3]?
Answer: The Potency was “inactive”.

Question: What does the source list for `COC(=O)N1C(/C=C/C=C/c2ccc(OC)cc2)=Cc2ccccc2C1CC(C)=O` (stereo not drawn)?
Answer: Potency [1]: inactive; Potency [2]: 1510 nM (active); Potency [3]: inactive

Question: Which Potency [1] does the source give for `COC(=O)C1=C(C(=O)OC)[C@@H]2Nc3ccccc3[C@@]23C[C@@H](C(=O)OC)N=C3N1` here?
Answer: Its Potency is “inactive”.

Question: And the Potency [2]?
Answer: The Potency was “inactive”.

Question: What about the Potency [3] of the same compound?
Answer: Its Potency is “inactive”.

Question: With `CCCCn1c(C)cc2c(c1=O)[C@H]1O[C@](c3ccsc3)(Cc3ccccc31)O2` as the compound, how does the Potency [1] read?
Answer: The Potency was “inactive”.

Question: And the Potency [2]?
Answer: Its Potency is 1690 nM (active).

Question: With `CCCCS(=O)(=O)N1CCc2nc(COc3ccccc3)c3c(c2C1)CO[C@@H](C)C3` as the compound, how does the Potency [1] read?
Answer: The Potency was “inactive”.

Question: What about the Potency [2] of the same compound?
Answer: Its Potency is “inactive”.

Question: And the Potency [4]?
Answer: Its Potency is “inactive”.

Question: For `CCCCCCC(=O)Cc1cc(OC)c(OC)cc1C=C(C(=O)OCC)C(=O)OCC`, which Potency [5] is on record?
Answer: The Potency was “inactive”.

Question: What about the activity change, positive = activation [6] of the same compound?
Answer: The activity change, positive = activation was -90.7% [at 11.4 µM].

Question: And the Potency [7]?
Answer: Its Potency is “inactive”.

Question: And the Potency [1]?
Answer: The Potency was “inactive”.

Question: What about the Potency [2] of the same compound?
Answer: Its Potency is “inactive”.

Question: And the Potency [3]?
Answer: Its Potency is “inactive”.

Question: With `CCOC(=O)CN1C(=O)N[C@@H](CCc2ccccc2)[C@H](C(C)=O)[C@H]1C` as the compound, how does the Potency [1] read?
Answer: Its Potency is “inactive”.

Question: And the Potency [2]?
Answer: The Potency was “inactive”.

Question: What about the Potency [4] of the same compound?
Answer: The Potency was “inactive”.

Question: And the Potency [3]?
Answer: The Potency was “inactive”.

Question: Which Potency [1] does the source give for `C#CCCOC(=O)N1C2=NC(C(=O)OC)=C(C(=O)OC)[C@@H]3N(Cc4ccccc4)c4ccccc4[C@]23C[C@H]1C(=O)OC` here?
Answer: The Potency was “inactive”.

Question: What about the Potency [3] of the same compound?
Answer: Its Potency is “inactive”.

Question: Which Potency [1] does the source give for `CC#CCN1c2ccccc2[C@]23C[C@@H](C(=O)OC)N(S(=O)(=O)c4ccc(C#N)cc4)C2=NC(C(=O)OC)=C(C(=O)OC)[C@H]13` here?
Answer: Its Potency is “inactive”.

Question: And the Potency [3]?
Answer: Its Potency is “inactive”.

Question: With `CCCCCCCC1=Cc2ccccc2C(C(C(C)=O)C(=O)OC)N1C(=O)OC` (stereo not drawn) as the compound, how does the Potency [1] read?
Answer: The Potency was “inactive”.

Question: And the Potency [3]?
Answer: Its Potency is “inactive”.

Question: Which results are given for `COC(=O)CCC(=O)OC1(C)C(=O)C=C2C=C(C3CC3)N(c3cccc(C#N)c3)C=C2C1=O` (stereo not drawn)?
Answer: Potency [1]: inactive; Potency [3]: inactive

Question: Which Potency [1] does the source give for `CCCCS(=O)(=O)N1CCc2nc(-c3ccc(OC)cc3C)c3c(c2C1)CO[C@@H](c1ccccc1)C3` here?
Answer: The Potency was “inactive”.

Question: What about the Potency [3] of the same compound?
Answer: Its Potency is “inactive”.

Question: For `COCCN1C=C2C(=O)C(C)(OC(=O)CCC(=O)OC)C(=O)C=C2C=C1C1CC1` (stereo not drawn), which Potency [1] is on record?
Answer: Its Potency is “inactive”.

Question: And the Potency [4]?
Answer: Its Potency is “inactive”.

Question: With `COC(=O)[C@H]1[C@@H](C)N(CCc2cc(OC)c(OC)c(OC)c2)C(=O)N[C@H]1c1ccccc1` as the compound, how does the Potency [1] read?
Answer: The Potency was “inactive”.

Question: And the Potency [4]?
Answer: The Potency was “inactive”.

Question: What about the Potency [3] of the same compound?
Answer: The Potency was “inactive”.

Question: For `COC(=O)C1=C(C(=O)OC)[C@@H]2Nc3ccccc3[C@@]23C[C@@H](C(=O)OC)N(S(=O)(=O)c2ccc(C(F)(F)F)cc2)C3=N1`, which Potency [1] is on record?
Answer: The Potency was “inactive”.

Question: And the Potency [3]?
Answer: The Potency was “inactive”.

Question: Which results are given for `C#CCCOC(=O)N1C2=NC(C(=O)OC)=C(C(=O)OC)[C@@H]3N(C)c4ccc(OC)cc4[C@]23C[C@H]1C(=O)OC`?
Answer: Potency [1]: inactive; Potency [3]: inactive

Question: With `COC(=O)C(C(=O)OC)[C@@H]1c2ccccc2[C@H]2C(=C[C@@H](C)[C@H]3C(=O)N(c4ccccc4)C(=O)[C@H]32)N1C(=O)OC` as the compound, how does the Potency [8] read?
Answer: Its Potency is “inactive”.

Question: What about the Potency [2] of the same compound?
Answer: The Potency was “inactive”.

Question: And the Potency [4]?
Answer: Its Potency is “inactive”.

Question: What about the Potency [3] of the same compound?
Answer: Its Potency is “inactive”.

Question: What does the source list for `c1ccc(-c2nc(-c3cccc4ccccc34)c(Nc3ccc4ccccc4c3)o2)cc1`?
Answer: Potency [8]: 1510 nM (active); Potency [2]: 1510 nM (active); Potency [4]: 1510 nM (active)

Question: Which Potency [8] does the source give for `COC(=O)C1=C(C(=O)OC)[C@@H]2N(Cc3ccccc3)c3ccccc3[C@@]23C[C@@H](C(=O)OC)N(S(=O)(=O)c2ccc(C(F)(F)F)cc2)C3=N1` here?
Answer: Its Potency is 536 nM (active).

Question: And the Potency [2]?
Answer: Its Potency is 478 nM (active).

Question: And the Potency [4]?
Answer: Its Potency is 478 nM (active).

Question: What about the Potency [3] of the same compound?
Answer: Its Potency is 536 nM (active).

Question: Which Potency [1] does the source give for `CC#CCN1c2ccccc2[C@]23C[C@@H](C(=O)OC)N(S(=O)(=O)c4c(C)noc4C)C2=NC(C(=O)OC)=C(C(=O)OC)[C@H]13` here?
Answer: The Potency was “inactive”.

Question: And the Potency [3]?
Answer: The Potency was “inactive”.

Question: With `CCCCCCCc1cc2ccccc2c2c(C(=O)OC)c(-c3ccccc3)c(C(=O)OC)n12` as the compound, how does the Potency [8] read?
Answer: The Potency was “inactive”.

Question: What about the Potency [2] of the same compound?
Answer: Its Potency is “inactive”.

Question: And the Potency [4]?
Answer: Its Potency is “inactive”.

Question: What about the Potency [3] of the same compound?
Answer: The Potency was “inactive”.

Question: Which Potency [8] does the source give for `C=CCN1C=C2C(=O)C(C)(OC(=O)c3cccs3)C(=O)C=C2C=C1CCCC(=O)OC` (stereo not drawn) here?
Answer: Its Potency is “inactive”.

Question: What about the Potency [2] of the same compound?
Answer: Its Potency is “inactive”.

Question: What about the Potency [4] of the same compound?
Answer: Its Potency is “inactive”.

Question: What about the Potency [3] of the same compound?
Answer: Its Potency is “inactive”.

Question: With `COC(=O)N1C2=C(c3ccccc3[C@@H]1CC(=O)Nc1ccc(Br)cc1)[C@@H]1C(=O)N(c3ccccc3)C(=O)[C@@H]1[C@H](C)C2` as the compound, how does the Potency [1] read?
Answer: The Potency was “inactive”.

Question: What about the Potency [3] of the same compound?
Answer: The Potency was “inactive”.

Question: With `COC(=O)CCC(=O)OC1(C)C(=O)C=C2C=C(C3CC3)N(CC3CC3)C=C2C1=O` (stereo not drawn) as the compound, how does the Potency [1] read?
Answer: The Potency was “inactive”.

Question: What about the Potency [4] of the same compound?
Answer: The Potency was “inactive”.

Question: With `COC(=O)N1C2CC(=O)O[C@@H]3c4cc5c(cc4[C@]1(C)[C@@]3(Br)c1ccccc12)OCO5` as the compound, how does the Potency [8] read?
Answer: The Potency was 1510 nM (active).

Question: And the Potency [2]?
Answer: Its Potency is 1690 nM (active).

Question: What about the Potency [4] of the same compound?
Answer: Its Potency is 1900 nM (active).

Question: And the Potency [3]?
Answer: The Potency was 1200 nM (active).

Question: For `COC(=O)C1=C(C(=O)OC)[C@@H]2N(Cc3ccccc3)c3ccccc3[C@@]23C[C@@H](C(=O)OC)N(C(=O)c2ccc(Br)cc2)C3=N1`, which Potency [1] is on record?
Answer: The Potency was “inactive”.

Question: And the Potency [3]?
Answer: The Potency was “inactive”.
